Assay outcomes from PubChem BioAssay.
Only some compounds are listed: those with a hit (about 11% of all), similar ones and a draw of the others.
IL1B secr inh – qHTS for Inhibitors of Inflammasome Signaling: IL-1-beta AlphaLISA Primary Screen; THP-1 LPS/ATP IL-1B secretion, AlphaLISA, 16 h; stronger effect = lower value; activity change, % at 57.5 µM; 360,000 compounds, 4.7% hits; AID 743279, 2014; in the data active = activity change below about -50%; inconclusive = mostly about -30% to -49%; also: % is scaled to controls: 0 for no effect and ±100 for the full control effect
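THP-1 cells pretreated 1 hr with compounds (up to 57.5 uM final), then stimulated with LPS (250 ng/mL final) plus ATP (1.25 mM final); secreted IL-1B measured by AlphaLISA after 16 hr, decreased signal indicating inhibition.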
SW480 rerep – A quantitative high throughput screen for small molecules that induce DNA re-replication in SW480 colon adenocarcinoma cells; 340,000 compounds, 1.8% hits; SW480 DNA re-replication, Hoechst DNA content imaging, 48 h; Potency, µM (top dose mostly 46.1 µM), for inactives: at the top dose re-replication activation, most hits filed as activators; also: potency is read from the fitted curve at half-maximal effect; % of control where 0% means no effect; nearly all actives have a fitted effect of over 55% in size
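Image-based DNA-content assay: after two days of treatment, nuclei were labelled with the DNA dye Hoechst and imaged, and hits were compounds raising the count of nuclei showing high fluorescence intensity.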
MCF10A rerep – A quantitative high throughput screen for small molecules that induce DNA re-replication in MCF 10a normal breast cells; MCF 10A DNA re-replication, Hoechst nuclear intensity, 48 h; Potency, µM (series often up to 46.1 µM), without a hit: top-dose activity, positive = re-replication, usual class: activators; 350,000 compounds, 2.9% hits; AID 624296, 2012; also: potency is read from the fitted curve at half-maximal effect; % of control where 0% means no effect; nearly all actives have a fitted effect of over 50% in size
RORgamma inh – qHTS for inhibitors of ROR gamma transcriptional activity; Nuclear receptor ROR-gamma (Mus musculus), P51450; Drosophila S2 Gal4-RORgamma UAS-luciferase reporter, 20 h; Potency, µM (titrated, usually from 53.6 µM), without a hit: at the top dose activity change, negative = inhibition, actives largely listed as inhibitors; 310,000 compounds, 5.4% hits; AID 2551, 2010; also: potency is read from the fitted curve at half-maximal effect; % is scaled to controls: 0 for no effect and ±100 for the full control effect; nearly all actives have a fitted effect of over 60% in size
Target sequence (P51450 whole entry, looked up, the tested form may be a part): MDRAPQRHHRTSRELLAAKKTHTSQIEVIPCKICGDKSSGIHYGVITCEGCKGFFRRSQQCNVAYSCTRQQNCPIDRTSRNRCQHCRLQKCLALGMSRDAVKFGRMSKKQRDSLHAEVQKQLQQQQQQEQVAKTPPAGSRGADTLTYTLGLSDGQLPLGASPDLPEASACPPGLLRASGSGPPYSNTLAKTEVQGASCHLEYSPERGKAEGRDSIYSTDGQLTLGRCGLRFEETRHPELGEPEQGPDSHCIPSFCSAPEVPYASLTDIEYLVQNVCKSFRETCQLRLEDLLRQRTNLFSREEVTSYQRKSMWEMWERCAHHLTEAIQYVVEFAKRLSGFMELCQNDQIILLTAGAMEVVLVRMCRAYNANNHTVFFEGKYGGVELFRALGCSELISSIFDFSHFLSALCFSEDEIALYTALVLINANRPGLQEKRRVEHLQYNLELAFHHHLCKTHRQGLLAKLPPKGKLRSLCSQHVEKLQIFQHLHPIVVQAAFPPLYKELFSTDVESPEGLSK
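A Gal4/UAS one-hybrid system in insect cells: metallothionein-promoter Gal4–ROR gamma fusion plus Photinus luciferase reporter. Copper sulfate 700 uM final, 20 hr ambient incubation, luminescent detection after 10 min with reagent.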
VP16 counter – VP16 counterscreen qHTS for inhibitors of ROR gamma transcriptional activity | Drosophila S2 Gal4-VP16 UAS-luciferase, luminescence, 20 h | Potency, µM (titrated, usually from 53.6 µM), without a hit: at the top dose activity, negative = inhibition, actives largely listed as inhibitors | 310,000 compounds, 3.5% hits | AID 2546, 2010;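 also: Gal4-VP16 expression switched on by copper sulfate through the metallothionein promoter; potency is read from the fitted curve at half-maximal effect; % is scaled to controls: 0 for no effect and ±100 for the full control effect; nearly all actives have a fitted effect of over 50% in size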
* = called active by the depositor; [ ] = another dose, or the depositor's remark. Unless noted, calls follow the shape of the dose curve; as a rule, active = well fitted curve in the direction sought with a large enough effect; inconclusive = small, poorly fitted or top-dose-only effect, or another doubt; inactive = no such curve, though single readings can be large; an effect the other way counts as inactive or inconclusive.

How did Clc1ccc(Nc2nc(NCCN3CCOCC3)nc(N3CCOCC3)n2)cc1 do in these assays?
IL1B secr inh: -67*; SW480 rerep: 9.2µM*; MCF10A rerep: inconclusive; RORgamma inh: -4%; VP16 counter: -3%

What do the screens show for `O=C(CNCc1ccccc1)Nc1ccc(Oc2ccccc2)cc1`?
IL1B secr inh: -58*; SW480 rerep: 18µM*; MCF10A rerep: inconclusive; RORgamma inh: 33%; VP16 counter: -8%

What do the screens show for `O=C(Nc1ccc(S(=O)(=O)Nc2ccccc2)cc1)C1COc2ccccc2O1` (configuration not stated)?
IL1B secr inh: -69*; SW480 rerep: 3%; MCF10A rerep: -2%; RORgamma inh: inconclusive; VP16 counter: inconclusive

Results for S=c1[nH]nc(-c2cccnc2)n1-c1ccccc1 ?
IL1B secr inh: 17; SW480 rerep: 14%; MCF10A rerep: 2%; RORgamma inh: 7.9µM*; VP16 counter: inconclusive

Results for O=[N+]([O-])c1nn(-c2ccccc2)n(O)c1=NCCc1ccccc1 ?
IL1B secr inh: -5; SW480 rerep: inconclusive; MCF10A rerep: inconclusive; RORgamma inh: -32%; VP16 counter: -16%

What do the screens show for `CC(C)(C)OC(=O)N1CC23CC(c4ccc(F)cc4)C(CC2S1(=O)=O)O3` (configuration not stated)?
RORgamma inh: -15%; VP16 counter: 2%

How did CC(=O)c1ccc(OC2C=CC(c3ccc(Cl)cc3)OC2CO)cc1 (configuration not stated) do in these assays?
RORgamma inh: 21%[10 µM]; VP16 counter: -4%[10 µM]

How did Cc1ccc(CN2CCC(CNC(=O)C3CCCN(c4ncnc5c4nc4n5CCCCC4)C3)CC2)cc1 (configuration not stated) do in these assays?
IL1B secr inh: -66*; SW480 rerep: -7%; MCF10A rerep: 12%; RORgamma inh: 1%; VP16 counter: 2%

Results for CC(=O)Nc1ccc(CN2CCN(CCc3ccccc3)C(CCO)C2)cc1 (configuration not stated) ?
IL1B secr inh: -79*; SW480 rerep: 0%; MCF10A rerep: -8%; RORgamma inh: -12%; VP16 counter: 1%

Results for CSCC[C@H](NC(=O)[C@H](Cc1c[nH]c2ccccc12)NC(=O)CNC(=O)[C@H](Cc1ccc(O)cc1)NC(=O)[C@H](C)NC(=O)[C@H](CCC(=O)O)NC(=O)[C@H](CCC(=O)O)NC(=O)[C@H](CCC(=O)O)NC(=O)[C@H](CCC(=O)O)NC(=O)[C@H](CCC(=O)O)NC(=O)[C@H](CC(C)C)NC(=O)[C@H](Cc1c[nH]c2ccccc12)NC(=O)[C@@H]1CCCN1C(=O)CNC(=O)[C@@H]1CCC(=O)N1)C(=O)N[C@@H](CC(=O)O)C(=O)N[C@@H](Cc1ccccc1)C(=O)NCC(=O)O ?
RORgamma inh: 1%; VP16 counter: 6%

What do the screens show for `CC[C@H](C)[C@H](N)C(=O)N[C@@H](CCCCN)C(=O)N[C@H](C(=O)N[C@@H](C)C(=O)N[C@H](C(=O)O)C(C)C)C(C)C`?
RORgamma inh: -3%; VP16 counter: -16%

How did O=C(CNC(=O)c1ccco1)OCC(=O)c1ccc(Br)cc1 do in these assays?
IL1B secr inh: 6; SW480 rerep: -6%; MCF10A rerep: -16%; RORgamma inh: 1%; VP16 counter: 1%

What do the screens show for `Cc1ccc(NC(=O)c2sc3nc4c(c(-c5ccco5)c3c2N)CCC4)cc1`?
IL1B secr inh: 8; SW480 rerep: 13%; MCF10A rerep: 1.8µM*; RORgamma inh: inconclusive; VP16 counter: -11%

Results for CCCC(=O)OCCNc1cc(SCCC(=O)OC)c2nonc2c1[N+](=O)[O-] ?
IL1B secr inh: -86*; SW480 rerep: 1%; MCF10A rerep: 4%; RORgamma inh: -23%; VP16 counter: inconclusive

How did C[C@@H]1CCCCO[C@H](CN(C)C(=O)Cc2ccccc2)[C@@H](C)CN([C@H](C)CO)C(=O)c2cc(N(C)C)ccc2O1 do in these assays?
IL1B secr inh: 0

Results for Nc1ccccc1NC1=CC(=O)CC(c2ccco2)C1 (configuration not stated) ?
IL1B secr inh: 10; SW480 rerep: -4%; MCF10A rerep: -6%; RORgamma inh: inconclusive; VP16 counter: inconclusive

What do the screens show for `COc1ccc(-n2c(=S)[nH]c3ccccc32)cc1`?
IL1B secr inh: 29; SW480 rerep: 1%; MCF10A rerep: 1%; RORgamma inh: 4.5µM*; VP16 counter: 20µM*

How did CC(C)[C@H](NC(=O)c1ccc(Cl)cc1)C(=O)Nc1cccc(S(=O)(=O)N2CCOCC2)c1 do in these assays?
IL1B secr inh: 7

What do the screens show for `O=C(C(=O)N1CCC(Cc2ccccc2)CC1)c1ccccc1`?
IL1B secr inh: 11

What do the screens show for `C=CCCn1c(Cl)c(C#N)sc1=O`?
RORgamma inh: -5%; VP16 counter: -19%

What do the screens show for `CN(C)CCN(Cc1ccco1)C(=O)c1oc2ccccc2c1NC(=O)COc1ccccc1`?
IL1B secr inh: -50*; SW480 rerep: 2%; MCF10A rerep: 7%; RORgamma inh: 0%; VP16 counter: -8%
